Shown are actives, neighbours in structure and some others; about 17% of the full set was active somewhere.
TDP1 block: inhibitors of human tyrosyl-DNA phosphodiesterase TDP1; Q9NUW8; recombinant TDP1, AlphaScreen DNA substrate cleavage; Potency, µM (highest dose often 130 µM), without a hit: top-dose activity change, negative = inhibition, usual class: inhibitors; actives 0.28% (n = 350,000); also: % is scaled to controls: 0 for no effect and ±100 for the full control effect; nearly all actives have a fitted effect of over 40% in size
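Steps: enzyme plus compound, 15 min RT; add biotin/phosphotyrosine-FITC oligonucleotide (15 nM final), react 5 min; add donor/acceptor beads (10 ug/ml final), 10 min; read AlphaScreen. Tdp1 at 1 nM final.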
DT40 TDP1 CPT: DT40-hTDP1 cell growth loss with CPT. chicken DT40 Tdp1-/-;hTDP1 cells + 20 nM CPT, ATP luminescence, 48 h. Potency, µM (top dose mostly 46.2 µM), inactives show at the top dose activity change, negative = growth inhibition, most hits filed as inhibitors. actives 12% (n = 420,000). AID 686979; also: % is scaled to controls: 0 for no effect and ±100 for the full control effect; nearly all actives have a fitted effect of over 55% in size
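Chicken DT40 Tdp1-/- cells complemented with human TDP1, 400 cells/well, exposed to compounds plus 20 nM camptothecin for at least 48 h at 37 C; viability read as ATP content by CellTiter-Glo luminescence.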
ClpP mod: qHTS Assay for Activators of ClpP | actives 1.9% (n = 340,000) | purified B. subtilis ClpP, FRET peptide cleavage, 20 min | Potency, µM (top dose mostly 57.5 µM), without a hit: at the top dose activity change, negative = active | ATP-dependent Clp protease proteolytic subunit (Bacillus subtilis (strain 168)), P80244; active = well fitted falling curve with a large enough effect; inconclusive = small, poorly fitted or top-dose-only effect; inactive = no such curve, though single readings can be large or run the other way; also: the source files actives as falling curves though it sought activators and does not explain the sign; nearly all actives have a fitted effect of over 65% in size
Target sequence (P80244 whole entry, looked up): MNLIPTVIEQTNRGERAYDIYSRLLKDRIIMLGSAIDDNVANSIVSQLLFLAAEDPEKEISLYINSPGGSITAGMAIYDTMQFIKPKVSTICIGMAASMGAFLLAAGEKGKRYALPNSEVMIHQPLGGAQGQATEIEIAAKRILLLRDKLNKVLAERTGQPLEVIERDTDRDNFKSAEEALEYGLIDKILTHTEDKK
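ClpP 10 microg/mL final, pH 8 Tris/KCl buffer with BSA, glycerol, Tween-20; compound pinned in; FRET-FV substrate; RT 20 min; Ex320/Em430; ΔFRET vs ADEP 5.8 microM, DMSO, no enzyme.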
DT40 TDP1 no CPT: qHTS for Inhibitors of human tyrosyl-DNA phosphodiesterase 1 (TDP1): qHTS in cells in absence of CPT | AID 686978, 2013 | Potency, µM (top dose mostly 46.2 µM), for inactives: at the top dose activity change, negative = growth inhibition, most hits filed as inhibitors | DT40 Tdp1-/- hTDP1 cells, no CPT, ATP luminescence, 48 h | actives 15% (n = 420,000); also: % is scaled to controls: 0 for no effect and ±100 for the full control effect; nearly all actives have a fitted effect of over 55% in size
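Growth kinetics read by CellTiter-Glo luminescence after ≥48 hr at 37 °C. Cells: DT40 Tdp1-/- stably carrying human TDP1, 400 per well, compound exposure in the absence of CPT (DMSO vehicle).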
* = called active by the depositor; [ ] = dose if it differs, or a comment. Unless noted, calls follow the shape of the dose curve; as a rule, active = well fitted curve in the direction sought with a large enough effect; inconclusive = small, poorly fitted or top-dose-only effect, or another doubt; inactive = no such curve, though single readings can be large; an effect the other way counts as inactive or inconclusive. Potency is read from the fitted curve at half-maximal effect.

For Cc1ccc(S(=O)(=O)N(C)C)cc1NC(=O)c1cc(S(=O)(=O)N2CCCCC2)ccc1N1CCOCC1 the results were TDP1 block -9%, DT40 TDP1 CPT inconclusive, ClpP mod -4% and DT40 TDP1 no CPT 12µM*.
Screening COc1ccc(N(C)S(=O)(=O)c2cccc(C(=O)OCC(=O)c3c(N)n(C)c(=O)n(C)c3=O)c2)cc1 returned TDP1 block -2%, DT40 TDP1 CPT 23µM*, ClpP mod 0% and DT40 TDP1 no CPT 13µM*.
For COc1cc(CN(C(C)=O)c2ccccc2C(=O)O)ccc1[N+](=O)[O-] the results were DT40 TDP1 CPT inconclusive, ClpP mod 1% and DT40 TDP1 no CPT -2%.
For O=C1CC(c2cccs2)c2ccc3ccccc3c2N1 (stereo not drawn) the results were TDP1 block 2%, DT40 TDP1 CPT inconclusive, ClpP mod -2% and DT40 TDP1 no CPT -22%.
O=C1CC(c2cc([N+](=O)[O-])ccc2Cl)c2c(ccc3ccccc23)N1 (stereo not drawn) was read as TDP1 block 1%, DT40 TDP1 CPT 16µM*, ClpP mod 1% and DT40 TDP1 no CPT 15µM*.
`O=C(Nc1nc(-c2ccccc2)c(C(=O)c2ccccc2)s1)c1ccc(S(=O)(=O)N2CCCCC2)cc1` gave TDP1 block 5%, DT40 TDP1 CPT -23%, ClpP mod 1% and DT40 TDP1 no CPT inconclusive.
`COc1ccc(NC(=O)c2ccc(-c3ccc(-c4noc(C)n4)cc3C)cc2)cc1N1CCN(C)CC1` gave TDP1 block 19%[56.1 µM], DT40 TDP1 CPT 2.6µM*, ClpP mod -1% and DT40 TDP1 no CPT 2.1µM*.
Screening CCOC(=O)c1c(C)[nH]c(C(=O)CN2C(=O)NC3(CCCC3)C2=O)c1C returned TDP1 block 1%, DT40 TDP1 CPT -15%, ClpP mod 1% and DT40 TDP1 no CPT 2%.
`CCOC(=O)c1c(-c2ccccc2)nnn1-c1nc(OCC)nc(N2CCCCC2)n1` gave TDP1 block 3%, DT40 TDP1 CPT 18µM*, ClpP mod -1% and DT40 TDP1 no CPT inconclusive.
CCOC(=O)c1scc(-c2ccccc2)c1S(=O)(=O)Nc1cc(OC)cc(OC)c1 was read as TDP1 block 8%, DT40 TDP1 CPT inconclusive, ClpP mod 0% and DT40 TDP1 no CPT inconclusive.
Screening CC1=CC(=O)C=C(C)C1=NOS(=O)(=O)c1ccccc1 returned TDP1 block 9%, DT40 TDP1 CPT 1.3µM*, ClpP mod -2% and DT40 TDP1 no CPT 2.1µM*.
Cc1ccc(S(=O)(=O)N2CCN(CC(=O)NC3CCCc4ccccc43)CC2)c(C)c1 (stereo not drawn) was read as TDP1 block 5%, DT40 TDP1 CPT -27%, ClpP mod -5% and DT40 TDP1 no CPT inconclusive.
`NCCCC[C@H]1CN=C(N)N1CCc1cccc2ccccc12` gave DT40 TDP1 CPT 1%, ClpP mod -1% and DT40 TDP1 no CPT -25%.
For CCOC(=O)C(CC)n1nnc2sc(-c3ccccc3)cc2c1=O (stereo not drawn) the results were TDP1 block -9%, DT40 TDP1 CPT 26µM*, ClpP mod 5% and DT40 TDP1 no CPT 15µM*.
For O=C(CN(Cc1ccco1)C(=O)Cn1nnc(-c2ccc(F)cc2)n1)NC1CCCC1 the results were TDP1 block 5%, DT40 TDP1 CPT inconclusive, ClpP mod -2% and DT40 TDP1 no CPT inconclusive.
For COc1cccc(-c2cnc3c(NC(C)=O)cc(-c4ccc(C(=O)NC5CC5)cc4)cn23)c1 the results were DT40 TDP1 CPT inconclusive, ClpP mod -20% and DT40 TDP1 no CPT 13µM*.
O=C(NCCNC(=O)c1ccc(-c2ccc(Cl)c(Cl)c2)o1)c1cnccn1 was read as TDP1 block 5%, DT40 TDP1 CPT inconclusive and DT40 TDP1 no CPT 15µM*.
COc1ccccc1CNC(=O)c1ccc2c(c1)N(Cc1cc(C)ccc1C)C(=O)c1ccccc1S2 was read as TDP1 block 10%, DT40 TDP1 CPT 9.2µM*, ClpP mod 0% and DT40 TDP1 no CPT 9.2µM*.
N#C/C(=N\Nc1ccc(Cl)c(Cl)c1)C(=O)C1CC1 was read as DT40 TDP1 CPT 21µM* and DT40 TDP1 no CPT 6.5µM*.
For CC1(c2nnc(-c3cccc(Cl)c3)o2)CC(c2ccc(C#N)cc2)=NO1 (stereo not drawn) the results were DT40 TDP1 CPT inconclusive, ClpP mod 1% and DT40 TDP1 no CPT 18µM*.
Screening COc1ccc(/C=N/N2C(=O)CSC2=S)cc1 returned TDP1 block -2%, DT40 TDP1 CPT inconclusive, ClpP mod -1% and DT40 TDP1 no CPT inconclusive.
Screening CC(CCc1ccc(O)cc1)NCCc1ccc(O)c(O)c1 (stereo not drawn) returned TDP1 block 10%[56.1 µM], DT40 TDP1 CPT 27µM*, ClpP mod -1% and DT40 TDP1 no CPT 15µM*.
Screening CCC(C)Sc1ccc(-c2nc3ccc(C)cn3c2NC2CCCCC2)cc1 (stereo not drawn) returned DT40 TDP1 CPT 7.3µM*, ClpP mod 4% and DT40 TDP1 no CPT 8.2µM*.
`CCCOc1cccc(C(=O)Nc2ccc(-c3cc4ccccc4oc3=O)c(C)c2)c1` gave TDP1 block -10%[12.3 µM], DT40 TDP1 CPT inconclusive, ClpP mod 4% and DT40 TDP1 no CPT inconclusive.
For O=C(COc1ccccc1C(=O)O)Nc1ccc(SC(F)F)cc1 the results were TDP1 block 8%, DT40 TDP1 CPT 16µM* and DT40 TDP1 no CPT 16µM*.
For FC(F)(F)c1cccc(NC(=S)NNC(=S)Nc2ccc(Cl)cc2)c1 the results were TDP1 block 8%.
For CCCN1C(=O)C(Cc2nc3ccccc3c(=O)n2CC)c2ccccc21 (stereo not drawn) the results were TDP1 block -5%, DT40 TDP1 CPT inconclusive, ClpP mod 0% and DT40 TDP1 no CPT 5.2µM*.
CCC(Sc1nncn1C)C(=O)Nc1nnc(-c2ccccc2Cl)s1 (stereo not drawn) was read as TDP1 block 4%, DT40 TDP1 CPT -29%, ClpP mod -6% and DT40 TDP1 no CPT 10%.
For COc1ccc(NC(=O)C2CCN(S(=O)(=O)c3ccc(N4CCCC4=O)cc3)CC2)cc1OC the results were TDP1 block 4%, DT40 TDP1 CPT -11%, ClpP mod 3% and DT40 TDP1 no CPT 11%.
Screening COC(=O)N[C@@H](c1cccc(F)c1)C(C(C)=O)C(=O)OC (stereo partly drawn) returned TDP1 block -2%.
Screening Clc1ccc(SCCCN2CCCCC2)cc1 returned DT40 TDP1 CPT -7%, ClpP mod 0% and DT40 TDP1 no CPT inconclusive.
`COc1ccc(-c2cc(C(=O)Nc3ccc(C)c(C)c3)no2)cc1` gave DT40 TDP1 CPT inconclusive, ClpP mod 4% and DT40 TDP1 no CPT inconclusive.
Screening O=C(COC(=O)c1n[nH]c(=O)c2ccccc12)Nc1ccccc1F returned TDP1 block -1%, DT40 TDP1 CPT 2%, ClpP mod 0% and DT40 TDP1 no CPT -18%.
O=C(c1cccc(OC2CCN(Cc3ccc(F)cc3)CC2)c1)N1CCCC1 was read as DT40 TDP1 CPT inconclusive, ClpP mod -1% and DT40 TDP1 no CPT -8%.
CCN(CC)S(=O)(=O)c1ccc(N2CCN(C)CC2)c(NC(=O)COc2ccc(F)cc2Cl)c1 was read as DT40 TDP1 CPT inconclusive, ClpP mod 0% and DT40 TDP1 no CPT 16µM*.
